Counter-ions that a name gives are not always drawn. ± gives the standard deviation of the averaged measurements.
Test system: Escherichia coli ATCC BAA-2469
Assay: percent growth inhibition of drug alone vs DMSO control; higher = more growth inhibition
Conditions: antibiotic (0.125x MIC): none (0.1% DMSO); 7 µM
Procedure: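 Prestwick drugs tested at 20 uM and 7 uM with an antibiotic at 0.125x MIC (16 mg/L when MIC >128 mg/L) against E. coli ATCC BAA-2469 (NDM-1) in CAMHB, 384-well plates, duplicate runs. Percent growth inhibition was computed from OD600 (24 h minus 0 h) relative to DMSO wells. Drug + DMSO-only wells are also given. […]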

CO/N=C(\C(=O)N[C@@H]1C(=O)N2C(C(=O)O)=C(COC(N)=O)CS[C@H]12)c1ccco1 [Cefuroxime sodium salt] and CCOC(=O)c1ccc(OC(=O)CCCCCNC(=N)N)cc1 [Gabexate mesilate] are within error of each other in “percent growth inhibition of drug alone” value: -0.846 ± 2.2% for the first, 3.5 ± 6.5% for the second.

Oc1c(Cl)cc(Cl)c(Cl)c1Cc1c(O)c(Cl)cc(Cl)c1Cl [Hexachlorophene] and O=C(Nc1ccc([N+](=O)[O-])cc1Cl)c1cc(Cl)ccc1O [Niclosamide] are within error of each other in “percent growth inhibition of drug alone” value: 9.96 ± 8.8% for the first, 2.78 ± 1.6% for the second.

First: NS(=O)(=O)c1cc2c(cc1C(F)(F)F)NC(Cc1ccccc1)NS2(=O)=O (stereo unspecified) [Bendroflumethiazide]
Second: O=c1[nH]c(=O)n([C@H]2C[C@H](O)[C@@H](CO)O2)cc1C(F)(F)F [Trifluridine]
The “percent growth inhibition of drug alone” value of the first is lower: -1.67 ± 1.1% for the first, 4.84 ± 4.7% for the second.

CC1=C(/C=C/C(C)=C/C=C/C(C)=C\C(=O)O)C(C)(C)CCC1 [Isotretinoin] and Cc1cccc(C)c1NC(=O)C1CCCCN1C (stereo unspecified) [Mepivacaine hydrochloride] are within error of each other in “percent growth inhibition of drug alone” value: 1.08 ± 2.4% for the first, -0.605 ± 0.25% for the second.

CS(=O)(=O)c1ccc([C@@H](O)[C@@H](CF)NC(=O)C(Cl)Cl)cc1 [Florfenicol] and CCCCCCCCNC(C)C(O)c1ccc(SC(C)C)cc1 (stereo unspecified) [Suloctidil] are within error of each other in “percent growth inhibition of drug alone” value: 21.5 ± 9.2% for the first, 7.25 ± 11% for the second.

First: Clc1cccc(Cl)c1NC1=NCCN1 [Clonidine hydrochloride]
Second: Oc1c(I)cc(Cl)c2cccnc12 [Clioquinol]
The “percent growth inhibition of drug alone” value of the first is lower: 0.913 ± 1.3% for the first, 11.8 ± 2.5% for the second.

NC(=O)N/N=C/c1ccc([N+](=O)[O-])o1 [Nitrofural] and Cc1nnc(NS(=O)(=O)c2ccc(N)cc2)s1 [Sulfamethizole] are within error of each other in “percent growth inhibition of drug alone” value: 5.6 ± 7.3% for the first, 2.42 ± 3% for the second.

Compared with OC(CCN1CCCC1)(c1ccccc1)C1CCCCC1 (stereo unspecified) [Procyclidine hydrochloride], COc1ccccc1OCC(O)CO (stereo unspecified) [Guaifenesin] is lower in “percent growth inhibition of drug alone” value: 3.3 ± 1.6% for the first, -0.628 ± 1.6% for the second.

CCN(CC)CCNC(=O)c1cc(Br)c(N)cc1OC [Bromopride] and COc1cc(C(=O)NCc2ccc(OCCN(C)C)cc2)cc(OC)c1OC [Trimethobenzamide hydrochloride] are within error of each other in “percent growth inhibition of drug alone” value: -0.123 ± 0.93% for the first, 2.6 ± 2.7% for the second.

First: N=C(NCCCCCCNC(=N)NC(=N)Nc1ccc(Cl)cc1)NC(=N)Nc1ccc(Cl)cc1 [Chlorhexidine]
Second: COc1cc(NS(=O)(=O)c2ccc(N)cc2)nc(OC)n1 [Sulfadimethoxine]
The “percent growth inhibition of drug alone” value of the first is higher: 103 ± 2.7% for the first, -0.418 ± 1.2% for the second.

Nc1ccn([C@@H]2O[C@H](CO)[C@@H](O)C2(F)F)c(=O)n1 [Gemcitabine] was tested, and the “percent growth inhibition of drug alone” value was 15.3 ± 12%.

Same assay, conditions: antibiotic (0.125x MIC): none (0.1% DMSO); 20 µM

Compared with CO/N=C(\C(=O)N[C@@H]1C(=O)N2C(C(=O)O)=C(COC(N)=O)CS[C@H]12)c1ccco1 [Cefuroxime sodium salt], CCOC(=O)c1ccc(OC(=O)CCCCCNC(=N)N)cc1 [Gabexate mesilate] is higher in “percent growth inhibition of drug alone” value: -0.542 ± 0.39% for the first, 0.291 ± 0.37% for the second.

First: NS(=O)(=O)c1cc2c(cc1C(F)(F)F)NC(Cc1ccccc1)NS2(=O)=O (stereo unspecified) [Bendroflumethiazide]
Second: O=c1[nH]c(=O)n([C@H]2C[C@H](O)[C@@H](CO)O2)cc1C(F)(F)F [Trifluridine]
The “percent growth inhibition of drug alone” value of the first is lower: -1.13 ± 2.1% for the first, 11.3 ± 6.5% for the second.

First: CC1=C(/C=C/C(C)=C/C=C/C(C)=C\C(=O)O)C(C)(C)CCC1 [Isotretinoin]
Second: Cc1cccc(C)c1NC(=O)C1CCCCN1C (stereo unspecified) [Mepivacaine hydrochloride]
The “percent growth inhibition of drug alone” value of the first is higher: 3.78 ± 1.7% for the first, -0.545 ± 1.2% for the second.

Clc1cccc(Cl)c1NC1=NCCN1 [Clonidine hydrochloride] and O=C(Nc1ccc([N+](=O)[O-])cc1Cl)c1cc(Cl)ccc1O [Niclosamide] are within error of each other in “percent growth inhibition of drug alone” value: 3.75 ± 2.2% for the first, 14.5 ± 19% for the second.

First: NC(=O)N/N=C/c1ccc([N+](=O)[O-])o1 [Nitrofural]
Second: Cc1nnc(NS(=O)(=O)c2ccc(N)cc2)s1 [Sulfamethizole]
The “percent growth inhibition of drug alone” value of the first is higher: 32.1 ± 18% for the first, -3.23 ± 2.1% for the second.

OC(CCN1CCCC1)(c1ccccc1)C1CCCCC1 (stereo unspecified) [Procyclidine hydrochloride] and COc1ccccc1OCC(O)CO (stereo unspecified) [Guaifenesin] are within error of each other in “percent growth inhibition of drug alone” value: -0.85 ± 5% for the first, -0.463 ± 1.9% for the second.

CCN(CC)CCNC(=O)c1cc(Br)c(N)cc1OC [Bromopride] and COc1cc(C(=O)NCc2ccc(OCCN(C)C)cc2)cc(OC)c1OC [Trimethobenzamide hydrochloride] are within error of each other in “percent growth inhibition of drug alone” value: 1.57 ± 1.2% for the first, -0.217 ± 4.2% for the second.

CO[C@H]1/C=C/O[C@@]2(C)Oc3c(C)c(O)c4c(O)c(c(/C=N/N5CCN(C6CCCC6)CC5)c(O)c4c3C2=O)NC(=O)/C(C)=C\C=C\[C@H](C)[C@H](O)[C@@H](C)[C@@H](O)[C@@H](C)[C@H](OC(C)=O)[C@@H]1C [Rifapentine] and CO[C@H]1/C=C/O[C@@]2(C)Oc3c(C)c(O)c4c(O)c(c5c(nc6cc(C)ccn65)c4c3C2=O)NC(=O)/C(C)=C\C=C\[C@H](C)[C@H](O)[C@@H](C)[C@@H](O)[C@@H](C)[C@H](OC(C)=O)[C@@H]1C [Rifaximin] are within error of each other in “percent growth inhibition of drug alone” value: 112 ± 10% for the first, 102 ± 7.8% for the second.

Going from N=C(NCCCCCCNC(=N)NC(=N)Nc1ccc(Cl)cc1)NC(=N)Nc1ccc(Cl)cc1 [Chlorhexidine] to CCCCCCCCNC(C)C(O)c1ccc(SC(C)C)cc1 (stereo unspecified) [Suloctidil], the “percent growth inhibition of drug alone” value falls from 106 ± 2.6% to 10.4 ± 16%.

Going from Nc1ccn([C@@H]2O[C@H](CO)[C@@H](O)C2(F)F)c(=O)n1 [Gemcitabine] to COc1cc(NS(=O)(=O)c2ccc(N)cc2)nc(OC)n1 [Sulfadimethoxine], the “percent growth inhibition of drug alone” value falls from 28.3 ± 14% to -0.552 ± 0.63%.

— the supplement of paper PMC6658780
